According to the supplement of paper PMC6555819:

What was measured:
Assay in all cases: PBM binding z-score (relative to random genomic background probes); higher = stronger binding; sequences stand for … in GC…GCGATTGACAGCGTAGAATGAAGG
[1] = test system: RARb homodimer (NR concentration 270 nM)
Outline: (§1)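 Binding z-scores take random background probes as their reference. They come from custom Agilent 4×180K protein-binding microarrays incubated 1 h with ligand-free nuclear receptor dimers, with antibodies against each partner (one per run) detecting binding. Scanned fluorescence was regression-normalized.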

[2] = test system: RARg:RXRa (NR concentration 270 nM, RXRa partner concentration 90 nM)
Outline: as §1

[3] = test system: RARg homodimer (NR concentration 270 nM)
Outline: as §1

[4] = test system: RXRa DBDmut IVT, anti-RXR (DBD mutation: RXRa K156A/R161A, NR concentration 90 nM)
Outline: as §1

[5] = test system: RXRa homodimer (NR concentration 180 nM)
Outline: as §1

[6] = test system: THRa:RXRa (NR concentration 90 nM, RXRa partner concentration 90 nM)
Outline: as §1

[7] = test system: THRa homodimer (NR concentration 90 nM)
Outline: as §1

[8] = test system: VDR homodimer (NR concentration 270 nM)
Outline: as §1

| Sequence | PBM binding z-score [1] | PBM binding z-score [2] | PBM binding z-score [3] | PBM binding z-score [4] | PBM binding z-score [5] | PBM binding z-score [6] | PBM binding z-score [7] | PBM binding z-score [8] |
| --- | --- | --- | --- | --- | --- | --- | --- | --- |
| CCTAGTGGGTCAAGGTCACACACGCTATAGGTAC | 4.58 | 5.74 | 6.11 | 1.58 | 5.6 | 4.22 | 3.74 | 3.44 |
| GCTAGTTGGTCAGTAAACGGTCACACACCGGTCG | 2.63 | 1.5 | 1.33 | -0.0327 | 0.347 | 0.155 | -0.176 | -0.361 |
| CCTACTGGGCCACGAAATGTCATTGATTCAGTGA | 0.607 | 0.2 | 0.479 | -0.374 | -0.0138 | 0.211 | -0.319 | -0.54 |
| GTACCAAGGTGAATCGGTCGTTGATGAGTAGGCG | 1.27 | 1.17 | 1.01 | -0.343 | 0.482 | 1.49 | 0.486 | -0.443 |
| ATCTGTAGGTAACAAGTTCAGTGAAAGAGAGGAC | 2.16 | 1.44 | 1.42 | 0.851 | 0.902 | 1.26 | 0.755 | 2.46 |
| CGTCAAAGTTCAAGGTAACGAAACAGAAAGCAGC | 3.67 | 5.6 | 6.29 | 4.46 | 5.13 | 2.9 | 0.933 | 2.99 |
| TAGCCTAGGGCATGGGCCAGTATACCACGCGAAC | 0.79 | 0.484 | 0.834 | -1.24 | 0.135 | -0.0791 | 0.0268 | -0.21 |
